SMN2 splice up: SMN2 splice variant enhancement. HEK293 SMN2-luciferase splicing reporter, luminescence, 30-36 h. Potency, µM (titrated, usually from 46.1 µM), inactives show at the highest dose activity change, positive = activation, actives largely listed as activators. 210,000 compounds, 2.8% hits. AID 1458; also: % of control where 0% means no effect; nearly all actives have a fitted effect of over 55% in size
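HEK293 cells carry an SMN2 […]–luciferase reporter in which exon 7 inclusion puts luciferase in frame. Cells were plated 10-12 h before compound addition, then incubated 30-36 h at 37C. ONE-Glo luminescence was read; sodium butyrate at 4.5 mM final served as control.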
Rab9 promoter act: activates the Rab9 promoter; Huh7 Rab9 promoter-luciferase reporter, luminescence, 24 h; Potency, µM (doses to about 9.22 µM), without a hit: at the top dose activation, negative = inhibition, most hits filed as activators; 320,000 compounds, 2.8% hits; also: % of control where 0% means no effect; nearly all actives have a fitted effect of over 60% in size
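Measured in stably transfected Huh7 cells bearing a Rab9 promoter–luciferase construct: 24 h compound treatment at 37 °C, followed by luminescence detection.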
NPC1 promoter act: activates the NPC1 promoter. Huh7 NPC1 promoter luciferase reporter, 24 h. Potency, µM (series often up to 9.22 µM), without a hit: at the top dose activation, usual class: activators. 320,000 compounds, 2.4% hits; also: % of control where 0% means no effect; nearly all actives have a fitted effect of over 60% in size
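In 1536-well qHTS, Huh7 cells harboring an NPC1 promoter–luciferase construct received compound for 24 h; activation was quantified by luminescence following luciferase reagent addition.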
uPA surface inh: blocks generation of uPA at the cell surface; Potency, µM (titrated, usually from 38.3 µM), for inactives: at the highest dose activity change, negative = inhibition, usual class: inhibitors; 330,000 compounds, 0.31% hits; AID 540303; cell surface uPA generation assay, qHTS; active = well fitted inhibition curve with a large enough effect; inconclusive = small, poorly fitted or top-dose-only effect; inactive = no such curve, though single readings can be large or run the other way; tested in mouse RAW 264.7 cells; also: % is scaled to controls: 0 for no effect and ±100 for the full control effect; nearly all actives have a fitted effect of over 55% in size
ELG1 genotoxic: inducers of genotoxicity in HEK293T ELG1-luciferase cells; 330,000 compounds, 1.3% hits; AID 504466; HEK293T ELG1-luciferase reporter, luminescence, 16 h; Potency, µM (doses to about 46 µM), inactives show at the top dose activity change, positive = activation, usual class: activators; also: % of control where 0% means no effect; nearly all actives have a fitted effect of over 60% in size
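Quantitative HTS format in 1536-well plates. HEK293T ELG1-luciferase reporter cells receive test compound and are incubated 16 hr at 37 °C, 5% CO2; ONE-Glo added, 30 min room temperature, then luminescence read.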
FLuc counter: inhibits or activates purified firefly luciferase, miR-21 counter-screen. P08659. purified FLuc, Km substrates, luminescence inhibition. Potency, µM (top dose mostly 57.5 µM), for inactives: at the top dose activity change, negative = inhibition, most hits filed as inhibitors. 360,000 compounds, 6.9% hits. AID 588342;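 also: plate controls were vehicle for no effect and reference inhibitor for full effect; nearly all actives have a fitted effect of over 55% in size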
Target sequence (P08659 whole entry, looked up): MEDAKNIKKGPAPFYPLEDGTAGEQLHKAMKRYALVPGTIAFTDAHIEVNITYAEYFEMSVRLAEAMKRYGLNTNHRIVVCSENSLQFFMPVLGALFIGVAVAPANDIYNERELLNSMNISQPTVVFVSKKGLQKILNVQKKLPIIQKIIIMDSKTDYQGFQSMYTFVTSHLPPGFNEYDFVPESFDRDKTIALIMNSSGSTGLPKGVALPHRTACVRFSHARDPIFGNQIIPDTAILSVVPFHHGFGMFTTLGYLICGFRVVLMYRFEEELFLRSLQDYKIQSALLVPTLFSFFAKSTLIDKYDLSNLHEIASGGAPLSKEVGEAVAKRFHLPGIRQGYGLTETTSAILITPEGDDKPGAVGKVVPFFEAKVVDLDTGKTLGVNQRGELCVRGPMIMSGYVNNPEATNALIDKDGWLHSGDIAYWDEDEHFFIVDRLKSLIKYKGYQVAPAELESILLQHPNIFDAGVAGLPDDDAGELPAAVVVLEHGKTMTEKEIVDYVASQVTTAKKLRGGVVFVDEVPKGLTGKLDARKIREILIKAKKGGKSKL
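Purified P. pyralis luciferase (10nM final) with 10uM D-luciferin and 10uM ATP (Km levels) in 50mM Tris acetate pH 7.5, 10mM Mg acetate, 0.01% Tween-20, 0.05% BSA; qHTS 6-point titration, ~60 µM downward; luminescence read.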
* hit, by the source's call; ? = inconclusive; . = not tested or not shown; [ ] = another dose, or the depositor's remark. The list is not random: actives were taken first. Their share in the collection is about 7.3%. Unless noted, calls follow the shape of the dose curve; as a rule, active = well fitted curve in the direction sought with a large enough effect; inconclusive = small, poorly fitted or top-dose-only effect, or another doubt; inactive = no such curve, though single readings can be large; an effect the other way counts as inactive or inconclusive. Potency is read from the fitted curve at half-maximal effect.

SMILES | SMN2 splice up | Rab9 promoter act | NPC1 promoter act | uPA surface inh | ELG1 genotoxic | FLuc counter
O=C(O)c1ccc2c(c1)C(=O)N(c1cccc(C(=O)/C=C/c3ccccc3)c1)C2=O | . | -8% | 4% | -6% | 4% | 2.7µM*
CC1(C(=O)OCC(=O)c2c[nH]c3ccccc23)CC1(Cl)Cl (stereo not drawn) | ? | 3.2µM* | 4µM* | -20% | ? | 6.7µM*
COc1cccc(-c2cc(C(=O)NN3CCOCC3)c3ccccc3n2)c1 | 9% | 3% | 0% | 4% | -3% | -13%
COc1ccc(-c2csc3ncnc(NCCN4CCOCC4)c23)cc1 | -1% | 3% | 0% | -16% | -20% | 0%
CCOc1cc(-c2nnc(SCC(=O)NCc3ccccc3)nc2-c2ccc(OC)c(OCC)c2)ccc1OC | . | . | . | . | . | -6%
CCn1c(-c2cc(-c3cc(C)ccc3C)nc3ccccc23)n[nH]c1=S | -13% | -5% | 0% | 1% | -1% | -3%
COc1ccc(C(CCN2CCOCC2)c2c(OC)cc(OC)c3c(-c4ccccc4)cc(=O)oc23)cc1 (stereo not drawn) | . | . | . | 14µM* | -2% | .
COc1cccc2cc(C(=O)N(Cc3ccccc3)CC3CCCO3)c(=O)oc12 (stereo not drawn) | 1% | 1% | 0% | 0% | 1% | -5%
CCN1CCc2c(sc(NC(=O)c3ccc4ccccc4c3)c2C(N)=O)C1 | . | 14% | 21% | . | 8% | 2.4µM*
CCOc1ccc(NC(=O)c2ccc3c(=O)n4c(nc3c2)CCCCC4)cc1 | 6% | -8% | -9% | -1% | -3% | 3%
Cc1noc(C)c1C(=O)N1CCC[C@@]2(CCN(c3ncccn3)C2)C1 | -5% | . | . | . | . | .
Cc1cc(NC2CCCC2)n2nc(C)c(-c3ccccc3)c2n1 | . | ? | 29% | 1% | ? | 19µM*
O=C(OCC(=O)N1CCN(C(=O)c2ccco2)CC1)c1cc(-c2ccc(F)cc2)nc2ccccc12 | -8% | -13% | -2% | -14% | -19% | 11µM*
CC(C(=O)NCc1cccc(Br)c1)n1ncn2cccc2c1=O (stereo not drawn) | . | . | . | . | . | 13µM*
COc1cccc2cc(C(=O)Nc3ccc(S(=O)(=O)NCC4CCCO4)cc3)c(=O)oc12 (stereo not drawn) | . | -1% | 12% | 0% | -1% | 0%
COCC(C)n1c(C)cc(C(=O)Cn2nc(C(=O)O)c3ccccc3c2=O)c1C (stereo not drawn) | 2% | 23% | 0% | -3% | ? | 7.6µM*
COc1ccc(NC(=O)c2ccc(NC(=O)CCS(=O)(=O)c3cccs3)cc2)cc1Cl | 16µM* | . | . | . | . | 5%
COc1ccc(C2CN=NC23CCc2ccccc2C3=O)cc1 (stereo not drawn) | . | 1% | -3% | 4.5µM* | 2% | 17µM*
Fc1cccc2sc(Nc3nc4cc5c(cc4s3)OCO5)nc12 | 5µM* | 3.2µM* | 4µM* | 5% | 7.3µM* | 4.3µM*
c1ccc2nc(-c3ccc4c(c3)OCO4)ccc2c1 | 13µM* | 0.32µM* | 0.56µM* | ? | 2.6µM* | 0.95µM*
COc1ccc(NC(=O)CSc2ccccc2)c([N+](=O)[O-])c1 | ? | ? | ? | -1% | ? | 27µM*
Cn1c2ccccc2c(=O)c2ccc(C#Cc3ccc(N)cc3)cc21 | . | 21% | 16% | 6.3µM* | 5% | ?
CN1C=C/C(=C\c2cc[n+](C)c3ccccc23)c2ccccc21 | -82% | -32% | -39% | ? | 12% | 17µM*
O=C(CCc1ccccc1)N(Cc1cccnc1)c1nc2ccc(F)cc2s1 | . | . | . | . | . | -4%
Brc1ccc(-c2nnc(Cc3ccccc3)o2)cc1 | . | ? | 3.5µM* | -14% | 21µM* | 11µM*
SMILES | SMN2 splice up | Rab9 promoter act | NPC1 promoter act | uPA surface inh | ELG1 genotoxic | FLuc counter
COc1ccc(C(=O)c2cc3cccc(OC)c3o2)cc1 | 14µM* | 3.2µM* | 3.2µM* | -6% | ? | 9.5µM*
Cn1cc(/C=C2\SC(=S)N(NC(=O)c3ccccc3Cl)C2=O)c2ccccc21 | 1% | 2% | -1% | 7% | 1% | 27µM*
Cc1cc(=O)[nH]c(N=N/C(=N/Nc2ccc(O)cc2)c2ccccc2)n1 | -55% | 0% | 4% | -8% | ? | 11µM*
CCc1ccc(S(=O)(=O)c2nnn3c2nc(NCCC(C)C)c2cc(Cl)ccc23)cc1 | 8% | . | . | . | . | -4%
CCc1ccc(-n2c(=O)c3c(C)c(C)sc3n(CC(=O)NCc3ccc(C)cc3)c2=O)cc1 | 23% | . | . | . | . | -1%
CCN(c1cccc(C)c1)S(=O)(=O)c1c(C)nc2sc(C)cn2c1=O | . | . | . | . | . | -5%
COc1cccc(/C=C/C(=O)OCC(=O)Nc2ccc(Cl)c(S(=O)(=O)N(C)C)c2)c1 | -1% | -5% | -1% | 3% | 0% | 11µM*
COc1cc(SC)ccc1C(=O)NCC1CCCO1 (stereo not drawn) | 1% | 3% | 14% | 0% | -2% | -1%
Nc1cnc(Nc2ccc(Br)cc2)nc1N | . | ? | 22% | -7% | ? | 15µM*
COc1ccc(NC(=O)O/N=C/c2ccncc2)cc1 | -8% | 17% | 16% | -2% | 14% | ?
CC(C)C(=O)Nc1cccc(C(=O)OCC(=O)c2ccc(Cl)cc2Cl)c1 | -7% | 2% | 1% | . | 0% | 1.2µM*
O=C(NC(=S)Nc1ccccc1Cl)c1cncc(Br)c1 | . | -4% | -3% | 3% | -2% | 1%
O=C(Nc1cc(C(F)(F)F)ccc1Cl)c1noc2c1CCCCC2 | 12% | . | . | . | . | ?
CCOC(=O)c1c(C)[nH]c(C)c1S(=O)(=O)N1CCC(C(=O)NCc2ccccc2)CC1 | . | . | . | . | . | -2%
CN(C)c1ccc(-c2noc(-c3ccccc3O)n2)cc1 | 32% | ? | 0.71µM* | -5% | ? | 0.27µM*
CCCCn1c(=O)nc2n(-c3ccc(F)cc3)c3ccccc3cc-2c1=O | -3% | . | . | . | . | 2%
CCOc1ccccc1-c1cc(-c2n[nH]c(=S)n2CC)c2ccccc2n1 | -11% | -2% | 1% | 8% | -10% | 4%
O=C(COc1ccccc1Cl)NCCCNC(=O)c1cccnc1 | . | 0% | 0% | -2% | 4% | -3%
CCOC(=O)N1CCc2c(sc(NCc3cccc(F)c3)c2C(=O)Nc2ccc(OCC)cc2)C1 | . | . | . | . | . | 24µM*
Cc1sc(NC(=S)NC(=O)c2ccco2)c(C#N)c1C | . | ? | 0% | -6% | ? | 2.7µM*
O=C(CCCCCn1nnc2ccccc2c1=O)Nc1ccccc1F | . | 11% | -2% | 2% | -3% | 5%

Screens: PubChem, National Center for Advancing Translational Sciences (NCATS)
